Laboratory results published in PubChem BioAssay AID1159580 (chemical genetic matrix, 2015).
The campaign covered roughly 5,500 compounds. About 2,000 (36%) were called active. Not shown: some 18% with an inconclusive outcome. Some of the results follow. Values without a mark were called inactive. Rule as the data show it: active = normalized growth mostly below about 0.91 (no sharp cut-off); inconclusive = no clear call, values can overlap the other calls; inactive = mostly above about 0.92.

Assay: chemical genetic growth profiling, strain panel (AID 1159580);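 also: tested at 20 µM; growth read once vehicle control cultures reached saturation at 30 °C; 1 = growth at the plate median or of vehicle wells; lower values mean less growth of the strain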
Settings: S. cerevisiae deletion strains, growth OD
[1] = locus YDL101C, strain DUN1, hits give low values
[2] = locus YHR030C, strain SLT2, hits give low values
[3] = locus YAR019C, strain CDC15, hits give low values
[4] = locus YBL105C, strain PKC1, hits give low values
[5] = locus YBR135W, strain CKS1, hits give low values
[6] = locus YBR136W, strain MEC1, hits give low values
[7] = locus YBR160W, strain CDC28, hits give low values
[8] = locus YDL017W, strain CDC7, hits give low values
[9] = locus YDL028C, strain MPS1, hits give low values
[10] = locus YDL108W, strain KIN28, hits give low values
[11] = locus YDL132W, strain cdc53, hits give low values
[12] = locus YDL214C, strain PRR2, hits give low values
[13] = locus YDR052C, strain DBF4, hits give low values
[14] = locus YDR054C, strain cdc34, hits give low values
[15] = locus YDR226W, strain ADK1, hits give low values
[16] = locus YDR477W, strain SNF1, hits give low values
[17] = locus YER123W, strain YCK3, hits give low values
[18] = locus YER133W, strain GLC7, hits give low values
[19] = locus YFL009W, strain cdc4, hits give low values
[20] = locus YFL029C, strain CAK1, hits give low values
[21] = locus YFR003C, strain YPI1, hits give low values
[22] = locus YFR019W, strain FAB1, hits give low values
[23] = locus YFR028C, strain CDC14, hits give low values
[24] = locus YGR040W, strain KSS1, hits give low values
[25] = locus YGR052W, strain FMP48, hits give low values
[26] = locus YGR092W, strain DBF2, hits give low values
[27] = locus YHR079C, strain IRE1, hits give low values
[28] = locus YHR082C, strain KSP1, hits give low values
[29] = locus YHR205W, strain SCH9, hits give low values
[30] = locus YIL147C, strain SLN1, hits give low values
[31] = locus YJL095W, strain BCK1, hits give low values
[32] = locus YJL128C, strain PBS2, hits give low values
[33] = locus YJL157C, strain FAR1, hits give low values
[34] = locus YJR016C, strain ILV3, hits give low values
[35] = locus YJR066W, strain TOR1 (second series), hits give low values
[36] = locus YJR066W, strain TOR1, hits give low values
[37] = locus YKL048C, strain ELM1, hits give low values
[38] = locus YKL067W, strain YNK1, hits give low values
[39] = locus YKL101W, strain HSL1, hits give low values
[40] = locus YKL193C, strain SDS22, hits give low values
[41] = locus YKL203C, strain TOR2, hits give low values
[42] = locus YLR113W, strain HOG1, hits give low values
[43] = locus YLR133W, strain CKI1, hits give low values
[44] = locus YLR403W, strain SFP1, hits give low values
[45] = locus YML070W, strain DAK1, hits give low values
[46] = locus YMR001C, strain CDC5, hits give low values
[47] = locus YMR205C, strain PFK2 (second series), hits give low values
[48] = locus YMR277W, strain FCP1, hits give low values
[49] = locus YNL006W, strain LST8, hits give low values
[50] = locus YNL020C, strain ARK1, hits give low values
[51] = locus YNL161W, strain CBK1, hits give low values
[52] = locus YNL183C, strain NPR1, hits give low values
[53] = locus YNL207W, strain RIO2, hits give low values
[54] = locus YNL222W, strain SSU72, hits give low values
[55] = locus YNL307C, strain MCK1 (second series), hits give low values
[56] = locus YOL078W, strain AVO1, hits give low values
[57] = locus YOL136C, strain PFK27, hits give low values
[58] = locus YOR061W, strain CKA2, hits give low values
[59] = locus YOR119C, strain RIO1, hits give low values
[60] = locus YOR231W, strain MKK1, hits give low values
[61] = locus YOR329C, strain SCD5, hits give low values
[62] = locus YPL031C, strain PHO85, hits give low values
[63] = locus YPL153C, strain RAD53, hits give low values
[64] = locus YPL204W, strain HRR25, hits give low values
[65] = locus YPL209C, strain IPL1, hits give low values
[66] = locus YPL256C, strain CLN2, hits give low values
[67] = locus YPR025C, strain CCL1, hits give low values
[68] = locus YPR106W, strain ISR1, hits give low values
[69] = locus YPR111W, strain DBF20, hits give low values
[70] = strain NNK1, hits give low values
[71] = strain TSCII, hits give low values

Q: What does the source list for N/C(=N/O)c1cnccc1C(F)(F)F?
A: normalized growth (locus YAL013W, strain DEP1, hits give low values): 0.987; normalized growth (locus YBR229C, strain ROT2, hits give low values): 1.01; normalized growth [1]: 1.01; normalized growth (locus YDL134C, strain PPH21, hits give low values): 0.999; normalized growth (locus YDR150W, strain NUM1, hits give low values): 0.986; normalized growth (locus YEL061C, strain CIN8, hits give low values): 0.998; normalized growth (locus YGR078C, strain PAC10, hits give low values): 0.994; normalized growth [2]: 0.978; normalized growth (locus YHR087W, strain rtc3, hits give low values): 0.986; normalized growth (locus YJL187C, strain SWE1, hits give low values): 0.991; normalized growth (locus YJR043C, strain POL32, hits give low values): 0.993; normalized growth (locus YJR075W, strain HOC1, hits give low values): 0.993; normalized growth (locus YKL190W, strain CNB1, hits give low values): 0.997; normalized growth (locus YLR039C, strain RIC1, hits give low values): 1.04; normalized growth (locus YLR058C, strain SHM2 (second series), hits give low values): 0.993; normalized growth (locus YLR085C, strain ARP6, hits give low values): 0.976; normalized growth (locus YLR262C, strain YPT6, hits give low values): 0.99; normalized growth (locus YML094W, strain GIM5, hits give low values): 1.05; normalized growth (locus YMR219W, strain ESC1, hits give low values): 0.996; normalized growth (locus YMR263W, strain SAP30, hits give low values): 0.977; normalized growth (locus YMR307W, strain GAS1, hits give low values): 0.958; normalized growth (locus YNL153C, strain GIM3, hits give low values): 1.01; normalized growth (locus YNL298W, strain CLA4 (second series), hits give low values): 0.996; normalized growth (locus YNL322C, strain KRE1, hits give low values): 1; normalized growth (locus YNR030W, strain Alg12, hits give low values): 0.999; normalized growth (locus YPL055C, strain LGE1, hits give low values): 0.989; normalized growth (locus YPL241C, strain CIN2, hits give low values): 1.03; normalized growth (locus YPR135W, strain CTF4, hits give low values): 1.01

Q: Which normalized growth [3] does the source give for Cn1ncc(-c2nc(-c3ccc(Cl)cc3)cs2)c1N here?
A: 0.933

Q: And the normalized growth [4]?
A: 0.931

Q: And the normalized growth [5]?
A: 0.935

Q: What about the normalized growth [6] of the same molecule?
A: 0.933

Q: And the normalized growth [7]?
A: 0.939

Q: And the normalized growth [8]?
A: 0.935

Q: And the normalized growth [9]?
A: 0.94

Q: And the normalized growth [1]?
A: 0.961

Q: And the normalized growth [10]?
A: 0.936

Q: What about the normalized growth [11] of the same molecule?
A: 0.931

Q: And the normalized growth [12]?
A: 0.904

Q: And the normalized growth [13]?
A: 0.935

Q: What about the normalized growth [14] of the same molecule?
A: 0.91

Q: What about the normalized growth [15] of the same molecule?
A: 0.925

Q: And the normalized growth [16]?
A: 0.785

Q: And the normalized growth [17]?
A: 0.921

Q: What about the normalized growth [18] of the same molecule?
A: 0.75

Q: What about the normalized growth [19] of the same molecule?
A: 0.935

Q: And the normalized growth [20]?
A: 0.942

Q: And the normalized growth [21]?
A: 0.943

Q: What about the normalized growth [22] of the same molecule?
A: 0.95

Q: And the normalized growth [23]?
A: 0.922

Q: And the normalized growth [24]?
A: 0.785

Q: What about the normalized growth [25] of the same molecule?
A: 0.854

Q: What about the normalized growth [26] of the same molecule?
A: 0.781

Q: And the normalized growth [2]?
A: 0.687 (active)

Q: What about the normalized growth [27] of the same molecule?
A: 0.822

Q: What about the normalized growth [28] of the same molecule?
A: 0.897

Q: What about the normalized growth [29] of the same molecule?
A: 0.798

Q: And the normalized growth [30]?
A: 0.936

Q: What about the normalized growth [31] of the same molecule?
A: 0.729

Q: And the normalized growth [32]?
A: 0.987

Q: What about the normalized growth [33] of the same molecule?
A: 0.879

Q: And the normalized growth [34]?
A: 0.934

Q: What about the normalized growth [35] of the same molecule?
A: 0.8

Q: And the normalized growth [36]?
A: 0.78

Q: What about the normalized growth [37] of the same molecule?
A: 0.95

Q: What about the normalized growth [38] of the same molecule?
A: 0.932

Q: What about the normalized growth [39] of the same molecule?
A: 0.947

Q: And the normalized growth [40]?
A: 0.924

Q: And the normalized growth [41]?
A: 0.817

Q: And the normalized growth [42]?
A: 0.906

Q: And the normalized growth [43]?
A: 0.886

Q: What about the normalized growth [44] of the same molecule?
A: 0.651 (active)

Q: What about the normalized growth [45] of the same molecule?
A: 0.91

Q: What about the normalized growth [46] of the same molecule?
A: 0.914

Q: And the normalized growth [47]?
A: 0.917

Q: What about the normalized growth [48] of the same molecule?
A: 0.914

Q: And the normalized growth [49]?
A: 0.95

Q: And the normalized growth [50]?
A: 0.897

Q: And the normalized growth [51]?
A: 0.93

Q: What about the normalized growth [52] of the same molecule?
A: 0.892

Q: What about the normalized growth [53] of the same molecule?
A: 0.916

Q: And the normalized growth [54]?
A: 0.934

Q: And the normalized growth [55]?
A: 0.899

Q: What about the normalized growth [56] of the same molecule?
A: 0.934

Q: What about the normalized growth [57] of the same molecule?
A: 0.939

Q: What about the normalized growth [58] of the same molecule?
A: 0.874

Q: And the normalized growth [59]?
A: 0.803

Q: What about the normalized growth [60] of the same molecule?
A: 0.96

Q: And the normalized growth [61]?
A: 0.944

Q: And the normalized growth [62]?
A: 0.74

Q: What about the normalized growth [63] of the same molecule?
A: 0.776

Q: And the normalized growth [64]?
A: 0.774

Q: What about the normalized growth [65] of the same molecule?
A: 0.938

Q: What about the normalized growth [66] of the same molecule?
A: 0.859 (active)

Q: What about the normalized growth [67] of the same molecule?
A: 0.944

Q: And the normalized growth [68]?
A: 0.955

Q: And the normalized growth [69]?
A: 0.959

Q: What about the normalized growth [70] of the same molecule?
A: 0.966

Q: What about the normalized growth [71] of the same molecule?
A: 0.933

Q: What does the source list for FC(F)(F)c1ccncc1-c1nc(-c2ccc(Cl)cc2)cs1?
A: normalized growth [3]: 0.982; normalized growth [4]: 0.984; normalized growth [5]: 0.98; normalized growth [6]: 0.982; normalized growth [7]: 0.985; normalized growth [8]: 0.991; normalized growth [9]: 0.978; normalized growth [1]: 0.97; normalized growth [10]: 0.984; normalized growth [11]: 0.973; normalized growth [12]: 0.914; normalized growth [13]: 0.989; normalized growth [14]: 0.979; normalized growth [15]: 0.979; normalized growth [16]: 0.949; normalized growth [17]: 0.852; normalized growth [18]: 0.936; normalized growth [19]: 0.981; normalized growth [20]: 0.977; normalized growth [21]: 0.985; normalized growth [22]: 0.887; normalized growth [23]: 0.976; normalized growth [24]: 0.923; normalized growth [25]: 0.869; normalized growth [26]: 0.933; normalized growth [2]: 0.78 (active); normalized growth [27]: 0.775; normalized growth [28]: 1; normalized growth [29]: 0.894; normalized growth [30]: 0.987; normalized growth [31]: 0.759; normalized growth [32]: 0.896; normalized growth [33]: 0.927; normalized growth [34]: 0.979; normalized growth [35]: 0.937; normalized growth [36]: 1.01; normalized growth [37]: 0.955; normalized growth [38]: 0.922; normalized growth [39]: 0.919; normalized growth [40]: 0.986; normalized growth [41]: 1.01; normalized growth [42]: 0.686 (active); normalized growth [43]: 0.911; normalized growth [44]: 0.934; normalized growth [45]: 0.878; normalized growth [46]: 0.986; normalized growth [47]: 0.905; normalized growth [48]: 0.962; normalized growth [49]: 0.99; normalized growth [50]: 0.906; normalized growth [51]: 0.971; normalized growth [52]: 0.774; normalized growth [53]: 0.987; normalized growth [54]: 0.98; normalized growth [55]: 0.922; normalized growth [56]: 0.972; normalized growth [57]: 0.868; normalized growth [58]: 0.933; normalized growth [59]: 0.975; normalized growth [60]: 0.766; normalized growth [61]: 0.981; normalized growth [62]: 0.917; normalized growth [63]: 0.917; normalized growth [64]: 0.908; normalized growth [65]: 0.987; normalized growth [66]: 0.682 (active); normalized growth [67]: 0.988; normalized growth [68]: 0.956; normalized growth [69]: 0.949; normalized growth [70]: 0.942; normalized growth [71]: 0.972
